# From the supplement of paper PMC8728848
# Many of the other results were omitted from the sample, so the strongest signals are more common in it than they were.
# How the values were obtained:
# Experiment in all cases: glycan array binding signal (z-score within array); higher = stronger binding
# Conditions in all cases: glycan notation: IUPAC condensed, linker removed
# [1] = target: Neu5Ac(a2-6)Gal(b1-4)GlcNAc(b1-2)Man(a1-3)[Gal(b1-4)GlcNAc(b1-2)Man(a1-6)]Man(b1-4)GlcNAc(b1-4)GlcNAc
# In short: (§1)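 Glycan array binding is given as a within-array Z-score, which can be read as non-binding when negative. The arrays, 3228 of them, came from the Consortium for Functional Glycomics database and were retained only where the protein sequence was available. Z-scores were averaged across arrays of the same protein sequence at different concentrations or buffers and across linkers.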
# [2] = target: Neu5Ac(a2-6)Gal(b1-4)GlcNAc(b1-2)Man(a1-6)Man(b1-4)GlcNAc(b1-4)GlcNAc
# In short: as §1
# [3] = target: Neu5Ac(a2-6)Gal(b1-4)GlcNAc(b1-2)Man(a1-6)[GlcNAc(b1-2)Man(a1-3)]Man(b1-4)GlcNAc(b1-4)GlcNAc
# In short: as §1
# [4] = target: Neu5Ac(a2-8)Neu5Ac(a2-8)Neu5Ac(a2-3)Gal(b1-4)Glc
# In short: as §1
# [5] = target: Neu5Ac(a2-8)Neu5Ac(a2-8)Neu5Ac(a2-3)[GalNAc(b1-4)]Gal(b1-4)Glc
# In short: as §1
# [6] = target: Neu5Gc(a2-3)Gal(b1-3)GlcNAc
# In short: as §1
# [7] = target: Fuc(a1-2)[Gal(a1-3)]Gal(b1-4)Glc
# In short: as §1
# Fuc(a1-3)GlcNAc = target: Fuc(a1-3)GlcNAc
# In short: as §1
# [8] = target: Fuc(a1-3)[GalNAc(b1-4)]GlcNAc
# In short: as §1
# Gal(a1-3)GalNAc = target: Gal(a1-3)GalNAc
# In short: as §1
# Gal(b1-3)GalNAc = target: Gal(b1-3)GalNAc
# In short: as §1
# [9] = target: Gal(b1-3)GalNAc(b1-4)[Neu5Ac(a2-3)]Gal(b1-4)Glc
# In short: as §1
# [10] = target: Gal(b1-3)GlcNAc(b1-3)Gal(b1-4)GlcNAc
# In short: as §1
# [11] = target: Gal(b1-3)[Fuc(a1-4)]GlcNAc
# In short: as §1
# Gal3S(b1-3)GalNAc = target: Gal3S(b1-3)GalNAc
# In short: as §1
# Gal6S(b1-4)GlcNAc = target: Gal6S(b1-4)GlcNAc
# In short: as §1
# [12] = target: GalNAc(b1-4)GlcNAc(b1-2)Man(a1-3)[GalNAc(b1-4)GlcNAc(b1-2)Man(a1-6)]Man(b1-4)GlcNAc(b1-4)GlcNAc
# In short: as §1
# GlcA(b1-6)Gal = target: GlcA(b1-6)Gal
# In short: as §1
# [13] = target: GlcNAc(a1-4)Gal(b1-4)GlcNAc(b1-3)Gal(b1-4)Glc
# In short: as §1
# [14] = target: GlcNAc(b1-2)Man(a1-3)[GlcNAc(b1-2)Man(a1-6)]Man(b1-4)GlcNAc(b1-4)[Fuc(a1-6)]GlcNAc
# In short: as §1
# [15] = target: GlcNAc(b1-3)Gal(b1-4)GlcNAc(b1-3)Gal(b1-4)GlcNAc
# In short: as §1
# [16] = target: GlcNAc(b1-4)GlcNAc(b1-4)GlcNAc(b1-4)GlcNAc(b1-4)GlcNAc
# In short: as §1
# Kdn(a2-3)Gal(b1-3)GalNAc = target: Kdn(a2-3)Gal(b1-3)GalNAc
# In short: as §1
# [17] = target: Man(a1-2)Man(a1-3)[Man(a1-2)Man(a1-6)]Man(a1-6)[Man(a1-2)Man(a1-2)Man(a1-3)]Man(b1-4)GlcNAc(b1-4)GlcNAc
# In short: as §1
# Man(a1-3)[Man(a1-6)]Man = target: Man(a1-3)[Man(a1-6)]Man
# In short: as §1
# [18] = target: Neu5Ac(a2-3)Gal(b1-3)GalNAc(b1-3)Gal(a1-4)Gal(b1-4)Glc
# In short: as §1
# [19] = target: Neu5Ac(a2-3)Gal(b1-3)[Fuc(a1-4)]GlcNAc(b1-3)Gal(b1-3)[Fuc(a1-4)]GlcNAc
# In short: as §1
# [20] = target: Neu5Ac(a2-3)Gal(b1-3)[Neu5Ac(a2-6)]GalNAc
# In short: as §1
# [21] = target: Neu5Ac(a2-3)Gal(b1-4)GlcNAc(b1-2)Man(a1-3)[Neu5Ac(a2-6)Gal(b1-4)GlcNAc(b1-2)Man(a1-6)]Man(b1-4)GlcNAc(b1-4)GlcNAc
# In short: as §1
# [22] = target: Neu5Ac(a2-3)Gal(b1-4)GlcNAc(b1-3)Gal(b1-4)GlcNAc
# In short: as §1
# [23] = target: Neu5Ac(a2-3)Gal(b1-4)GlcNAc6S
# In short: as §1
# [24] = target: Neu5Ac(a2-3)Gal(b1-4)[Fuc(a1-3)]GlcNAc(b1-6)[Neu5Ac(a2-3)Gal(b1-3)]GalNAc
# In short: as §1
# [25] = target: Neu5Ac(a2-3)Gal6S(b1-4)GlcNAc
# In short: as §1
# [26] = target: Neu5Ac(a2-8)Neu5Ac(a2-3)[GalNAc(b1-4)]Gal(b1-4)Glc
# In short: as §1
# [27] = target: Neu5Ac(a2-8)Neu5Ac(a2-8)Neu5Ac
# In short: as §1
binder,measurement,setting,value
"SspB (Streptococcus gordonii), P16952 (protein) MKNKKEVYGFRKSKVAKTLCGAVLGTALIAFADKAVFADEVTETTSTSTVEVATTGNPATNLPEAQGEMSQVAKESQAKAGSKESALPVEVSSADLDKAVADAKSAGVKVVQDETKDKGTATTATDNAQKQDEIKSDYAKQAEEIKTTTEAYKKEVAAHQAETDKINAENKAADDKYQKDLKSHQEEVEKINTANATAKAEYEAKLAQYQKDLATVKKANEDSQQDYQNKLSAYQTELARVQKANAEAKEAYEKAVKENTAKNEALKVENEAIKQRNETAKATYEAAMKQYEADLAAIKKANEDNDADYQAKLAAYQTELARVQKANAEAKEAYDKAVKENTAKNTAIQAENEAIKQRNETAKATYDAAVKKYEADLAAVKQANATNEADYQAKLAAYQTELARVQKANADAKATYEKAVEDNKAKNAAIKAENEEIKQRNAVAKTDYEAKLAKYEADLAKYKKEFAAYTAALAEAESKKKQDGYLSEPRSQSLNFKSEPNAIRTIDSSVHQYGQQELDALVKSWGISPTNPDRKKSRAYSYFNAINSNNTYAKLVLEKDKPVDVTYTGLKNSSFNGKKISKVVYTYTLKETGFNDGTKMTMFASSDPTVTAWYNDYFTSTNINVKVKFYDEEGQLMNLTGGLVNFSSLNRGNGSGAIDKDAIESVRNFNGRYIPISGSSIKIHENNSAYADSSNAEKSLGARWNTSEWDTTSSPNNWYGAIVGEITQSEISFNMASSKSGNIWFAFNSNINAIGVPTKPVAPTAPTQPMYETEKPLEPAPVAPSYENEPTPPVKTPDQPEPSKPEEPTYETEKPLEPAPVAPSYENEPTPPVKTPDQPEPSKPEEPNYETEKPLEPAPVAPSYENEPTPPVKIPDQPEPSKPEEPTYDPLPTPPLAPTPKQLPTPPVVPTVHFHYSSLLAQPQINKEIKNEDGVDIDRTLVAKQSIVKFELKTEALTAGRPKTTSFVLVDPLPTGYKFDLDATKAASTGFDTTYDEASHTVTFKATDETLATYNADLTKPVETLHPTVVGRVLNDGATYTNNFTLTVNDAYGIKSNVVRVTTPGKPNDPDNPNNNYIKPTKVNKNKEGLNIDGKEVLAGSTNYYELTWDLDQYKGDKSSKEAIQNGFYYVDDYPEEALDVRPDLVKVADEKGNQVSGVSVQQYDSLEAAPKKVQDLLKKANITVKGAFQLFSADNPEEFYKQYVATGTSLVITDPMTVKSEFGKTGGKYENKAYQIDFGNGYATEVVVNNVPKITPKKDVTVSLDPTSENLDGQTVQLYQTFNYRLIGGLIPQNHSEELEDYSFVDDYDQAGDQYTGNYKTFSSLNLTMKDGSVIKAGTDLTSQTTAETDATNGIVTVRFKEDFLQKISLDSPFQAETYLQMRRIAIGTFENTYVNTVNKVAYASNTVRTTTPIPRTPDKPTPIPTPKPKDPDKPETPKEPKVPSPKVEDPSAPIPVSVGKELTTLPKTGTNDATYMPYLGLAALVGFLGLGLAKRKED",glycan array binding signal (z-score),[1],3.2
same,glycan array binding signal (z-score),[2],1.36
same,glycan array binding signal (z-score),[3],0.081
same,glycan array binding signal (z-score),[4],2.25
same,glycan array binding signal (z-score),[5],2.4
same,glycan array binding signal (z-score),[6],0.179
"Sialidase (Vibrio cholerae), P37060 (protein) GAMALFDYNATGDTEFDSPAKQGWMQDNTNNGSGVLTNADGMPAWLVQGIGGRAQWTYSLSTNQHAQASSFGWRMTTEMKVLSGGMITNYYANGTQRVLPIISLDSSGNLVVEFEGQTGRTVLATGTAATEYHKFELVFLPGSNPSASFYFDGKLIRDNIQPTASKQNMIVWGNGSSNTDGVAAYRDIKFEIQGDALNGSMALFDYNATGDTEFDSPAKQGWMQDNTNNGSGVLTNADGMPAWLVQGIGGRAQWTYSLSTNQHAQASSFGWRMTTEMKVLSGGMITNYYANGTQRVLPIISLDSSGNLVVEFEGQTGRTVLATGTAATEYHKFELVFLPGSNPSASFYFDGKLIRDNIQPTASKQNMIVWGNGSSNTDGVAAYRDIKFEIQGDLQALGMALFDYNATGDTEFDSPAKQGWMQDNTNNGSGVLTNADGMPAWLVQGIGGRAQWTYSLSTNQHAQASSFGWRMTTEMKVLSGGMITNYYANGTQRVLPIISLDSSGNLVVEFEGQTGRTVLATGTAATEYHKFELVFLPGSNPSASFYFDGKLIRDNIQPTASKQNMIVWGNGSSNTDGVAAYRDIKFEIQGD",glycan array binding signal (z-score),[7],-0.115
same,glycan array binding signal (z-score),Fuc(a1-3)GlcNAc,-0.622
same,glycan array binding signal (z-score),[8],-0.6
same,glycan array binding signal (z-score),Gal(a1-3)GalNAc,-0.472
same,glycan array binding signal (z-score),Gal(b1-3)GalNAc,-0.469
same,glycan array binding signal (z-score),[9],0.396
same,glycan array binding signal (z-score),[10],-0.474
same,glycan array binding signal (z-score),[11],-0.364
same,glycan array binding signal (z-score),Gal3S(b1-3)GalNAc,-0.567
same,glycan array binding signal (z-score),Gal6S(b1-4)GlcNAc,-0.619
same,glycan array binding signal (z-score),[12],-0.622
same,glycan array binding signal (z-score),GlcA(b1-6)Gal,-0.085
same,glycan array binding signal (z-score),[13],-0.574
same,glycan array binding signal (z-score),[14],-0.267
same,glycan array binding signal (z-score),[15],0.631
same,glycan array binding signal (z-score),[16],-0.605
same,glycan array binding signal (z-score),Kdn(a2-3)Gal(b1-3)GalNAc,-0.286
same,glycan array binding signal (z-score),[17],0.193
same,glycan array binding signal (z-score),Man(a1-3)[Man(a1-6)]Man,-0.644
same,glycan array binding signal (z-score),[18],-0.275
same,glycan array binding signal (z-score),[19],5.53
same,glycan array binding signal (z-score),[20],2.8
same,glycan array binding signal (z-score),[21],6.62
same,glycan array binding signal (z-score),[22],4.64
same,glycan array binding signal (z-score),[23],2.73
same,glycan array binding signal (z-score),[24],0.955
same,glycan array binding signal (z-score),[25],6.38
same,glycan array binding signal (z-score),[2],1.84
same,glycan array binding signal (z-score),[26],-0.257
same,glycan array binding signal (z-score),[27],0.113
